# Screening data deposited in PubChem BioAssay by several laboratories.
# TLR4-MyD88 BLA: TLR4-MyD88 interaction inhibition in cells; 200,000 compounds, 0.18% hits; inhibition, % at 8.4 µM; HeLa CL3-4 TLR4/MyD88 BLA complementation, FRET ratio; in the data active means inhibition above about 25%;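 further: 0% = vehicle and 100% = reference inhibitor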
# Target sequence (O00206 whole entry, looked up): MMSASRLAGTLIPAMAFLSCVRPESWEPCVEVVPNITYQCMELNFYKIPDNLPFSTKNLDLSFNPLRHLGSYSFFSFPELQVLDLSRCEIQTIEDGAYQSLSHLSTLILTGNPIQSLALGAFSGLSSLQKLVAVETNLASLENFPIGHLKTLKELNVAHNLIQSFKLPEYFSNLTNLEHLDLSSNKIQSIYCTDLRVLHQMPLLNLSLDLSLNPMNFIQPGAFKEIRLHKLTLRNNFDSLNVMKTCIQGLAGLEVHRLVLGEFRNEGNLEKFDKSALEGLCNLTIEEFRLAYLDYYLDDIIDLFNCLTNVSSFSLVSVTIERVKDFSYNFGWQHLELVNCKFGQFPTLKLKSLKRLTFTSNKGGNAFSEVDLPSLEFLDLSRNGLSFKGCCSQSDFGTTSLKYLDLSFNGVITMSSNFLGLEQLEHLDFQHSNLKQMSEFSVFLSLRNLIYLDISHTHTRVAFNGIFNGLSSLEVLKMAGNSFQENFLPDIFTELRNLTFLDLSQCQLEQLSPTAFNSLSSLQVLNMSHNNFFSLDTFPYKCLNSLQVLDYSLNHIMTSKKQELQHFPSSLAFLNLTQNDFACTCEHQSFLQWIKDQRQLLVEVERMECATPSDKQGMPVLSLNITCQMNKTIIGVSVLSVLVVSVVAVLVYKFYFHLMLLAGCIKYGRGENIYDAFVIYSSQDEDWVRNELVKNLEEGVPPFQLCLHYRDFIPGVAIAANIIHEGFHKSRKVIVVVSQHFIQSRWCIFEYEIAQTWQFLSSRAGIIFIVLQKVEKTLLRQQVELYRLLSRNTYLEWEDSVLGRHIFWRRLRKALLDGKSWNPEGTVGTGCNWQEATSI
# Target sequence (Q99836 whole entry, looked up): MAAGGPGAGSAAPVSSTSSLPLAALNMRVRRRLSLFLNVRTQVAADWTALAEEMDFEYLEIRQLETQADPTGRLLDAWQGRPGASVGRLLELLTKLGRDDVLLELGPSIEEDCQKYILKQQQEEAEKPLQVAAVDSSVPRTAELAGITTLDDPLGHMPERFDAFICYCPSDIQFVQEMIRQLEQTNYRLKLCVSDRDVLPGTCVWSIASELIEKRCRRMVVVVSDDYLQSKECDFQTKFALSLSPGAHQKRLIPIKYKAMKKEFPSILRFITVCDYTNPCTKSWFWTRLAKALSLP
# TLR9-MyD88 block: inhibitors of human TLR9-MyD88 binding. CHO BLA complementation TLR9-MyD88, CCF4 FRET ratio. inhibition, % at 4.98 µM. 340,000 compounds, 0.21% hits;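 active means inhibition above the mean over all tested compounds plus 3 SD, cut at about 21% in these data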;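 further: 0% = DMSO only wells and 100% = clavulanate BLA inhibitor control wells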
# HSF-1 act: increases HSF-1 driven luciferase reporter signal; activation, % at 9 µM; NIH3T3-HGL HSF-1 luciferase reporter, MG132, 8 h; 100% = twice DMSO control signal; 300,000 compounds, 1.7% hits; AID 504408;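 active means mean replicate activation of at least 50% with a set share of replicates each reaching 50%; inconclusive means only one of those two conditions met; inactive means mean below 50% and too few replicates reaching it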;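 further: 0% = median of the neutral control wells and 100% = twice that signal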
# HSF1 inh: HSF1 inhibition; NIH3T3-HGL HSE-luciferase, MG132-induced, luminescence 8 h; stronger effect = lower value; activity change, negative = inhibition, % at 7.5 µM (by protocol); 300,000 compounds, 0.77% hits;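 active means more than half of replicate wells show activity change below -50%, luminescence cut by over half; inconclusive means some wells, but at most half, below -50%; inactive means no replicate well below -50%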;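 further: luciferase reports HSF-1 transcriptional activity via heat shock element; 0% = median of DMSO wells and -100% = zero luminescence signal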
# NOD2 RIPK2 PPI: NOD2-RIPK2 protein interaction inhibition; O43353; CHO BLA complementation NOD2-RIPK2, CCF4 ratio; inhibition, % at 4.98 µM; 360,000 compounds, 0.38% hits; in the data active means inhibition above about 21%;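 further: 0% = vehicle only and 100% = reference blocker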
# TLR9-MyD88 cf: confirmation of human TLR9-MyD88 binding inhibitors; shares compounds with TLR9-MyD88 block; CHO TLR9/MyD88 BLA complementation, CCF4 FRET ratio; inhibition, % at 4.98 µM; 680 compounds, 51% hits;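 active means mean inhibition across three repeats above about 21% taken from the earlier screen, limit read from the data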;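 further: blue over green emission ratio reports constitutive TLR9 MyD88 association via BLA complementation; 0% = DMSO vehicle wells and 100% = clavulanate BLA inhibitor wells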
# BLA counter-1: counter-screen for TLR9-MyD88 inhibitors: non-selective beta-lactamase inhibitors | shares compounds with TLR9-MyD88 block | CHO-BLA cells, CCF4 FRET ratio, BLA reporter | inhibition, % at 4.98 µM | 680 compounds, 7% hits;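 active means mean inhibition above a 50% cutoff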;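 further: counterscreen of TLR9-MyD88 hits on CMV-driven BLA in CHO-K1 cells; 0% = DMSO alone and 100% = clavulanate blocking BLA; higher means less blue over green ratio so more BLA blockade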
# TLR9 CHO tox: CHO cell toxicity counter-screen for TLR9-MyD88 inhibitors | shares compounds with TLR9-MyD88 block | TLR9-MyD88 CHO cells cytotoxicity, luminescence | inhibition, % at 4.98 µM | 680 compounds, 39% hits; in the data active means inhibition above about 11%
# NOD2-RIPK2 conf: NOD2-RIPK2 interaction inhibition confirmed. inhibition, % at 4.98 µM. shares compounds with NOD2 RIPK2 PPI. 1,200 compounds, 70% hits. CHO cells, NOD2-RIPK2 BLA complementation, CCF4 FRET;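 active means mean inhibition across replicates above a set limit taken from the earlier primary screen, cut at about 21% in these data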;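 further: 0% = DMSO-only wells and the high end = clavulanate BLA-blocked wells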
# BLA counter-2: counter-screen for NOD2-RIPK2 interaction inhibitors: BLA reporter; shares compounds with NOD2 RIPK2 PPI; CHO BLA reporter, CCF4 FRET ratio, counterscreen; inhibition, % at 4.98 µM; 1,200 compounds, 57% hits;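 active means mean inhibition above the low-control mean inhibition plus three low-control SD, cut at about 11% in these data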;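 further: 0% = DMSO only wells and 100% = clavulanate high control wells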
# Active calls of the source: *; ? = inconclusive; . = no result given. Shown are actives, neighbours in structure and some others; about 2.4% of the full set was active somewhere.
SMILES,TLR4-MyD88 BLA,TLR9-MyD88 block,HSF-1 act,HSF1 inh,NOD2 RIPK2 PPI,TLR9-MyD88 cf,BLA counter-1,TLR9 CHO tox,others
Fc1ccccc1N1CCN(Cc2cc(-c3ccccc3)on2)CC1,.,21.4*,-80.0,-75.3*,8.0,1.3,3.4,3.7,
CC(=NOC(=O)c1ccc(I)cc1)c1nccs1,.,.,.,.,-15.1,.,.,.,
O=[N+]([O-])c1ccc(N2N=C(c3ccco3)CC2c2ccccc2)cc1 (centres undefined),19.9,38.2*,42.9,30.5,56.1*,20.9*,21.7,0.6,NOD2-RIPK2 conf=49.2*;BLA counter-2=52.9*
Cc1cc(C)c(NC(=O)COC(=O)c2nc3nccc(C)n3n2)c(Cl)c1,.,0.7,.,.,-4.4,.,.,.,
N#Cc1cccc(NC(=O)COC(=O)CCc2nc3ccccc3c(=O)[nH]2)c1,-11.5,21.3*,-6.7,0.8,-5.5,-1.1,-0.2,-2.1,
O=C(NCc1ccccc1)c1cccc(COc2ccc3c(c2)CCC3)c1,2.5,3.4,-35.3,-35.2,2.9,.,.,.,
CN(C(=O)Cn1nc(C(=O)O)c2ccccc2c1=O)C1(C#N)CCCCC1,.,-3.3,.,.,0.3,.,.,.,
Cc1cccc(OCCNS(=O)(=O)c2ccc(Cl)cc2)c1,.,-9.2,.,.,1.6,.,.,.,
CC(C)(C)c1ccc(C2=CC(c3ccccc3F)n3ncnc3N2)cc1 (centres undefined),.,22.2*,-48.4,-34.5,15.4,-4.2,-7.7,4.5,
Cc1ccsc1/C=C1\Oc2cc(O)ccc2C1=O,.,24.9*,.,.,49.8*,16.4,21.2,1.5,NOD2-RIPK2 conf=40.4*;BLA counter-2=52.5*
COc1cccc(C(=O)NNC(=O)c2ccccc2)c1,.,-3.5,22.0,14.1,-3.0,.,.,.,
O=C(CSc1nc2c(c(=O)[nH]1)CCC2)Nc1ccccc1Cl,.,-1.5,26.2,10.7,-1.9,.,.,.,
CCCCCn1nnnc1-c1nc2cc(C)c(C)cc2[nH]c1=O,.,.,.,.,-7.8,.,.,.,
Cc1ccc(NC(=O)c2nc(S(=O)(=O)Cc3ccccc3C)ncc2Cl)cc1C,.,40.7*,-30.6,-11.1,97.0*,35.0*,12.8,82.7*,NOD2-RIPK2 conf=85.6*;BLA counter-2=33.4*
CC(NC(=O)COc1ccccc1Cl)c1ccccc1 (centres undefined),.,-17.4,-14.8,1.0,-11.5,.,.,.,
O=C(COC(=O)/C=C/c1cccc(F)c1)NC1CCCCCC1,.,-3.9,.,.,-6.3,.,.,.,
Cc1ccc(-n2nc3c(c2NC(=O)c2c(F)cccc2Cl)CS(=O)(=O)C3)cc1C,.,22.0*,4.4,0.0,20.7,10.8,16.0,4.2,
CCc1ccc(NC(=O)c2nc(S(=O)(=O)Cc3ccccc3)ncc2Cl)cc1,.,46.9*,-70.1,?,96.3*,50.5*,31.2,97.6*,NOD2-RIPK2 conf=93.6*;BLA counter-2=39.9*
CCCC(=O)NC1=C(Cl)C(=O)c2ccccc2C1=O,.,36.6*,90.8*,90.8*,70.6*,61.4*,6.5,98.9*,NOD2-RIPK2 conf=90.0*;BLA counter-2=29.5*
COc1ccc(OC)c(/C=C/c2nc3ccccc3[nH]c2=O)c1,.,27.9*,15.7,8.8,14.0,29.6*,31.6,-0.4,
COC(=O)c1c(C)[nH]c(C(=O)/C=C/c2ccccc2Cl)c1C,.,-4.8,3.0,4.4,-2.9,.,.,.,
CCN(CC)c1ccc(/C=C/C(=O)C2C(=O)C=C(C)OC2=O)cc1 (centres undefined),17.7,21.1*,38.8,6.1,22.9*,36.2*,38.0,10.7*,NOD2-RIPK2 conf=27.7*;BLA counter-2=47.2*
